Results published in the supplement of paper PMC6555819.

Tests used:
Test in all cases: PBM binding z-score (relative to random genomic background probes); higher = stronger binding; sequences stand for … in GC…GCGATTGACAGCGTAGAATGAAGG
[1] = system: FXR:RXRa (NR concentration 270 nM, RXRa partner concentration 90 nM)
Outline: (§1)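 Random background probes are the reference for binding z-scores. These scores derive from regression-normalized fluorescence on custom Agilent 4×180K protein-binding microarrays incubated 1 h with ligand-free nuclear receptor dimers. Binding was detected with antibodies against each partner (one per run).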

[2] = system: LXRa:RXRa (NR concentration 270 nM, RXRa partner concentration 90 nM)
Outline: as §1

[3] = system: LXRa homodimer (NR concentration 270 nM)
Outline: as §1

[4] = system: LXRb:RXRa (NR concentration 270 nM, RXRa partner concentration 90 nM)
Outline: as §1

[5] = system: LXRb homodimer (NR concentration 270 nM)
Outline: as §1

[6] = system: PPARa:RXRa (NR concentration 270 nM, RXRa partner concentration 90 nM)
Outline: as §1

[7] = system: PPARg:RXRa (NR concentration 180 nM, RXRa partner concentration 90 nM)
Outline: as §1

[8] = system: PPARg:RXRa 270nM:90nM, anti-RXR (NR concentration 270 nM, RXRa partner concentration 90 nM)
Outline: as §1

[9] = system: PPARg:RXRa 30nM:10nM, anti-RXR (NR concentration 30 nM, RXRa partner concentration 10 nM)
Outline: as §1

[10] = system: PPARg:RXRa 90nM:30nM, anti-RXR (NR concentration 90 nM, RXRa partner concentration 30 nM)
Outline: as §1

[11] = system: PPARg:RXRa DBDmut IVT, anti-RXR (DBD mutation: RXRa K156A/R161A, NR concentration 270 nM, RXRa partner concentration 90 nM)
Outline: as §1

[12] = system: PPARg:RXRa IVT, anti-PPARg (NR concentration 270 nM, RXRa partner concentration 90 nM)
Outline: as §1

[13] = system: PPARg DBDmut:RXRa IVT, anti-PPARg (DBD mutation: PPARg1 K132A/R137A, NR concentration 270 nM, RXRa partner concentration 90 nM)
Outline: as §1

[14] = system: PPARg DBDmut IVT, anti-PPARg (DBD mutation: PPARg1 K132A/R137A, NR concentration 270 nM)
Outline: as §1

[15] = system: PPARg homodimer (NR concentration 180 nM)
Outline: as §1

[16] = system: PXR:RXRa (NR concentration 270 nM, RXRa partner concentration 90 nM)
Outline: as §1

[17] = system: PXR homodimer (NR concentration 270 nM)
Outline: as §1

[18] = system: RARa:RXR (NR concentration 270 nM, RXRa partner concentration 90 nM)
Outline: as §1

[19] = system: RARa homodimer (NR concentration 270 nM)
Outline: as §1

[20] = system: RARb:RXRa (NR concentration 270 nM, RXRa partner concentration 90 nM)
Outline: as §1

CAAACTAGGTCAAGAAAGGTCAAAGTCGAATGAC
PBM binding z-score [1]: 7.13 | PBM binding z-score [2]: 7.84 | PBM binding z-score [3]: 7.14 | PBM binding z-score [4]: 6.98 | PBM binding z-score [5]: 2.48 | PBM binding z-score [6]: 6.35 | PBM binding z-score [7]: 8.96 | PBM binding z-score [8]: 7.74 | PBM binding z-score [9]: 5.91 | PBM binding z-score [10]: 7.85 | PBM binding z-score [11]: 8.14 | PBM binding z-score [12]: 8.39 | PBM binding z-score [13]: 1.43 | PBM binding z-score [14]: 1.46 | PBM binding z-score [15]: 4.85 | PBM binding z-score [16]: 6.73 | PBM binding z-score [17]: 3.25 | PBM binding z-score [18]: 7.01 | PBM binding z-score [19]: 3.23 | PBM binding z-score [20]: 5.44

ACGTACGGGTCAACGAGGTTATAGCACGCGTATA
PBM binding z-score [1]: 7 | PBM binding z-score [2]: 4.84 | PBM binding z-score [3]: 0.327 | PBM binding z-score [4]: 4.27 | PBM binding z-score [5]: 0.00154 | PBM binding z-score [6]: 5.95 | PBM binding z-score [7]: 5.01 | PBM binding z-score [8]: 4.94 | PBM binding z-score [9]: 1.55 | PBM binding z-score [10]: 3.46 | PBM binding z-score [11]: 1.33 | PBM binding z-score [12]: 2.92 | PBM binding z-score [13]: 0.48 | PBM binding z-score [14]: 0.418 | PBM binding z-score [15]: 1.72 | PBM binding z-score [16]: 5.2 | PBM binding z-score [17]: 2.83 | PBM binding z-score [18]: 5.19 | PBM binding z-score [19]: 0.777 | PBM binding z-score [20]: 4.28

CCAGACAGGCGAAAGGTAACTCAGTCTGGTACGC
PBM binding z-score [1]: -0.414 | PBM binding z-score [2]: -0.478 | PBM binding z-score [3]: -0.885 | PBM binding z-score [4]: -0.448 | PBM binding z-score [5]: -1.33 | PBM binding z-score [6]: 0.667 | PBM binding z-score [7]: 1.57 | PBM binding z-score [8]: 2.87 | PBM binding z-score [9]: 0.676 | PBM binding z-score [10]: 2.22 | PBM binding z-score [11]: -0.357 | PBM binding z-score [12]: -0.108 | PBM binding z-score [13]: -0.986 | PBM binding z-score [14]: -1.21 | PBM binding z-score [15]: -0.19 | PBM binding z-score [16]: -0.328 | PBM binding z-score [17]: -0.718 | PBM binding z-score [18]: -0.0922 | PBM binding z-score [19]: -0.38 | PBM binding z-score [20]: -0.0959

CGAACTAGGTCATTGACAGGACGGTGAATAGTAA
PBM binding z-score [1]: 4.57 | PBM binding z-score [2]: 2.37 | PBM binding z-score [3]: 0.115 | PBM binding z-score [4]: 1.47 | PBM binding z-score [5]: -0.0948 | PBM binding z-score [6]: 4.67 | PBM binding z-score [7]: 7.41 | PBM binding z-score [8]: 6.31 | PBM binding z-score [9]: 3.36 | PBM binding z-score [10]: 5.61 | PBM binding z-score [11]: 8.29 | PBM binding z-score [12]: 8.22 | PBM binding z-score [13]: 1.89 | PBM binding z-score [14]: 0.528 | PBM binding z-score [15]: 0.985 | PBM binding z-score [16]: 1.12 | PBM binding z-score [17]: -0.168 | PBM binding z-score [18]: 1.81 | PBM binding z-score [19]: 0.0523 | PBM binding z-score [20]: 3.63

GATAAAGGGTCAAGGCCAGAGTACGCGTATTGAT
PBM binding z-score [1]: 7.29 | PBM binding z-score [2]: 5.43 | PBM binding z-score [3]: 0.637 | PBM binding z-score [4]: 4.49 | PBM binding z-score [5]: 0.548 | PBM binding z-score [6]: 6.28 | PBM binding z-score [7]: 6.56 | PBM binding z-score [8]: 6.32 | PBM binding z-score [9]: 3.17 | PBM binding z-score [10]: 5.23 | PBM binding z-score [11]: 3.62 | PBM binding z-score [12]: 4.58 | PBM binding z-score [13]: 0.966 | PBM binding z-score [14]: 0.381 | PBM binding z-score [15]: 3.16 | PBM binding z-score [16]: 4.19 | PBM binding z-score [17]: 0.42 | PBM binding z-score [18]: 5.07 | PBM binding z-score [19]: 0.732 | PBM binding z-score [20]: 5.26

CGAACGAGGGCATCAGTTGATAGCAAATGCCGAT
PBM binding z-score [1]: 0.292 | PBM binding z-score [2]: 0.0604 | PBM binding z-score [3]: -0.396 | PBM binding z-score [4]: 0.107 | PBM binding z-score [5]: -0.651 | PBM binding z-score [6]: 1.19 | PBM binding z-score [7]: 1.1 | PBM binding z-score [8]: 0.934 | PBM binding z-score [9]: -0.0649 | PBM binding z-score [10]: 0.293 | PBM binding z-score [11]: 2.85 | PBM binding z-score [12]: 1.94 | PBM binding z-score [13]: -0.013 | PBM binding z-score [14]: -0.142 | PBM binding z-score [15]: -0.115 | PBM binding z-score [16]: 0.166 | PBM binding z-score [17]: 0.152 | PBM binding z-score [18]: 0.224 | PBM binding z-score [19]: -0.261 | PBM binding z-score [20]: 2.03
